Reference: ChEMBL document CHEMBL4513216, “Probing the Open Global Health Chemical Diversity Library for Multistage-Active Starting Points for Next-Generation Antimalarials” (ACS Infect Dis, 2020)
Hit rate of the full screen: of about 69,000 compounds, about 8,600 (12%) showed an effect of 50% or more. This excerpt belongs to a sample that is enriched for strong results.

Test system: Plasmodium berghei
Assay: Screen against P. berghei liver stage (PbLuc), transformed with Luciferase, at 10uM
Assay type: functional, HepG2
Settings: tested at 10 uM

Row | SMILES | INHIBITION [%]
1 | CC(C)COC(C)C(=O)NCc1ccccc1 (stereo not given) | -10.1
2 | Cn1cncc1-c1nnc([C@H]2CCN(Cc3cccnc3)C2)o1 | 39.8
3 | Cc1cnn(CC2CN(Cc3cccc(C(N)=O)c3)CCO2)c1 (stereo not given) | 16.9
4 | Cc1ccc(C(=O)N2CCC3(CCN(C(=O)c4cccnc4)C3)CC2)o1 | 34.7
5 | COc1cccc(-c2noc(-c3ccc(NCCCO)nc3)n2)c1OC | 43.9
6 | CN(CC(=O)NCCCOc1ccc(F)cc1)c1ccc(C#N)cn1 | 3.84
7 | O=C1CCCC2=Nc3nonc3NC(c3ccc(Cl)cc3Cl)C12 (stereo not given) | 57.8
8 | CC(c1ccco1)N(C(=O)c1cc2c([nH]c1=O)CCCC2=O)C1CC1 (stereo not given) | -65.3
9 | COc1cc(OC)cc(C(=O)N(C)Cc2nnc3ccccn23)c1 | -6.14
10 | CC(C)NC(=O)N1CCC2(CC(=O)N(c3cccc(C#N)c3)C2)C1 (stereo not given) | 66.5
11 | CN(C)c1ccc(NC(=O)NCc2cccnc2N(C)C)cn1 | 17.5
12 | CC[C@H]1CN(C(=O)c2ccc(-n3cnnc3)nc2)CC[C@@]1(C)O | 53.8
13 | N#Cc1ccc(OCC(O)CN2CCC(Cn3cccn3)CC2)cc1 (stereo not given) | 5.7
14 | O=C(CCC1CCCC1)N1CCC(c2cc3ncccc3c(O)n2)CC1 | 55.6
15 | Cn1nccc1CCC(=O)N1CCC(c2cnccn2)CC1 | 54.4
16 | CCS(=O)(=O)N1C[C@@H](O)[C@H](Oc2cccc(F)c2)C1 | -18.8
17 | CCN(CCSc1ccccc1)C(=O)c1cn(C2CCC(N)CC2)nn1 (stereo not given) | -56.6
18 | CN1CCN(c2ccc(F)cc2C(N)=O)CC1 | 58.7
19 | CN(Cc1ccncc1)Cc1nccn1Cc1ccccc1 | -46.4
20 | CN1CCN(CC2CCN(C(=O)CCC3CCCCC3)CC2)CC1 | 21
21 | CC(C(=O)NCc1ccc(N2CCCCC2)nc1)n1cncn1 (stereo not given) | 7.12
22 | CCn1nc(C)c(CN(Cc2ccccn2)Cc2ccccc2Cl)c1C | 50.8

Row | SMILES | INHIBITION [%]
23 | CCSc1ncc(CN2CCC(O)(CN3CCOCC3)C(C)(C)C2)cn1 (stereo not given) | 81
24 | Cc1cc2c(N)nc(=O)n(CC(=O)Nc3cccc(Cl)c3)c2s1 | 76.9
25 | Cc1cc(=O)c(C(=O)N2CCC(C(O)Cc3ccccc3)CC2)c(C)[nH]1 (stereo not given) | 35.8
26 | COCCN1CCC(c2nc3ccc(NC4CCC4)cn3n2)CC1 | 57.5
27 | COCc1ncc(CN2CC(Oc3c(C)cccc3C)C2)cn1 | 31.2
28 | Cc1nc(CN2CC[C@@H](OCC3CC3)[C@@H]2Cc2cccnc2)cs1 | 10.5
29 | CN(C)C(=O)N1CCC2(CC(=O)N(c3cccc(C#N)c3)C2)C1 (stereo not given) | 7.65
30 | Cc1nc(C)n(Cc2cccc(NC(=O)NC(C)(CO)C3CC3)c2)n1 (stereo not given) | 47.4
31 | O=C(CC1CC1)N1CCC2(COCc3cnc(-c4ccccc4)nc32)C1 (stereo not given) | -21.1
32 | Cc1cc(OCC(=O)N2CCCC2c2noc(C)n2)no1 (stereo not given) | 2.97
33 | Cc1ccc(-c2nc(CNC(C)Cn3cccn3)cs2)o1 (stereo not given) | -27.9
34 | CCC(=O)N1CCN(C(=O)CCn2cc(Cl)cn2)[C@H]2CS(=O)(=O)C[C@H]21 | 35.8
35 | Cc1nccn1-c1cc(CNC(=O)C2CCCO2)ccn1 (stereo not given) | 21
36 | Cc1nc(CN2CCC(O)(c3ccccc3F)CC2)c2ccccn12 | 23.9
37 | CC(C)=CCC1(C(=O)O)CCCN(c2ccnc(N)n2)C1 (stereo not given) | 15
38 | CC(C)(O)CN1CCC(=O)N(Cc2ccco2)Cc2cc(F)ccc21 | -17.1
39 | O=S1(=O)c2ccccc2C2(CCN(Cc3cccnc3)C2)N1CC1CC1 (stereo not given) | 76.5
40 | Cn1cc(C[C@H]2[C@H](O)CCN2CC2CC2)cn1 | 18.8
41 | O=C(c1cnoc1)N1CCC[C@]2(C[C@@H](OCc3ccccn3)CO2)C1 | 8.47
42 | CC(C)c1cc(NC(=O)CN2CCCC2Cn2cccn2)on1 (stereo not given) | 19.5
43 | CCNc1cc2c(nn1)CCN(C(=O)CC1CCCC1)C2 | 17.4
44 | CS(=O)(=O)NCc1nnc2n1CCN(Cc1nccs1)C2 | 18.3

Row | SMILES | INHIBITION [%]
45 | CCOc1ccccc1C(=O)N1CC(=O)N(C2CCC2)CC(O)C1 (stereo not given) | 16.9
46 | Cn1ccc(CN2CCC3(CCCN3CC3CC3)CC2)n1 | 17.7
47 | CN1CCC(c2nnc3ccc(C(=O)NC4CCCC4)cn23)C1 (stereo not given) | -1.26
48 | CNc1ncc(-c2ccnn2C2CCN(C(C)=O)CC2)cn1 | 42.6
49 | Cc1cc(N(C)C)nc(N2CCN(Cc3nccn3C)CC2)n1 | -87
50 | Cn1nnnc1SCC1Cc2ccccc2O1 (stereo not given) | 17.2
51 | Cc1cc(C(=O)N(CC2CCCO2)c2ccncc2)c(C)o1 (stereo not given) | 26.4
52 | COc1ccc(OCCNCc2c(C)nn(C)c2N(C)C)cc1 | -7.1
53 | Cc1ccccc1CN(C)C(=O)CN1CCOC(Cn2cccn2)C1 (stereo not given) | -4.16
54 | O=C(c1cnccn1)N1C[C@@H]2C[C@@H](c3nc(C4CC4)cs3)O[C@@H]2C1 | 10.7
55 | CN(Cc1ccco1)[C@@H]1CN(Cc2ccc(F)cc2)[C@@H]2CCCO[C@H]12 | 81.2
56 | c1cnnc(N2CCCC2CNCc2nc(-c3ccco3)no2)c1 (stereo not given) | 30.42
57 | Cc1noc(C)c1CNC1CCN(c2ccccc2OC(F)F)C1 (stereo not given) | 67.4
58 | CCC(C)NS(=O)(=O)c1ccc(C(=O)N(C)C2(C#N)CCC2)cc1 (stereo not given) | 46.3
59 | Cn1cc(CN2CCC3(CC2)CCN(C(=O)c2cscn2)C3)cn1 | 38.5
60 | Cc1ncccc1NS(=O)(=O)Cc1cccc(F)c1 | 3.19
61 | O=C(NCCNc1ccc(C(F)(F)F)cn1)c1cncc(Br)c1 | 26.1
62 | CN(C)c1ncc(I)c(C2CCCN2S(C)(=O)=O)n1 (stereo not given) | 7.19
63 | CC(C)(C)C(=O)NCC(=O)NCCc1nc(C(F)(F)F)cs1 | 15
64 | Cc1nccn1CCC1CCCCN1Cc1ccc(O)cc1Cl (stereo not given) | 1.37
65 | Cc1occc1C(=O)N1C[C@@H]2CCCO[C@@H]2[C@H](NS(C)(=O)=O)C1 | 43
